Among the data in PubChem BioAssay (NCI) are growth values, retold here.

About 83,000 compounds went through this panel and 20% of them were active in at least one assay; those are over-represented in the sample as a whole.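 Growth was measured after 48 h exposure to one concentration of compound in 96-well plates. Values under 10 count as active.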 Values without a mark were called inactive. Calls of active or inactive are those of the source.

Among the test systems are SR leukemia; RPMI-8226 leukemia; OVCAR-8 ovarian; OVCAR-5 ovarian; OVCAR-4 ovarian; SK-OV-3 ovarian; IGROV1 ovarian; OVCAR-3 ovarian; HS 578T breast; NCI/ADR-RES ovarian; T-47D breast; BT-549 breast; MDA-MB-435 melanoma; SW-620 colon; MCF7 breast; HCT-116 colon; HCC-2998 colon; KM12 colon.
Experiment in all cases: NCI-60 one-dose screen, 48 h (100 = growth as untreated, 0 = no growth, -100 = all killed)
Common to all, as to conditions: 10 µM unless noted

As to `CC(CN)[C@@H]1CC[C@]2(CO)CC[C@]3(C)[C@H](CC[C@@H]4[C@@]5(C)CCC(NCCO)C(C)(C)[C@@H]5CC[C@]43C)[C@@H]12` (some centres undefined), the growth in the test on SR leukemia was -21.5% (active); in the test with RPMI-8226 leukemia it was 0.0868% (active); with OVCAR-8 ovarian it was 75.8%; in the test on OVCAR-5 ovarian, 84.2%; with OVCAR-4 ovarian, 77.3%; in the test with SK-OV-3 ovarian, 100%. Moreover, the growth in the test on IGROV1 ovarian is 71.4%; with OVCAR-3 ovarian, 53.1%; with HS 578T breast, 58.7%; in the test with NCI/ADR-RES ovarian, 91.1%; in the test with T-47D breast, 77.5%; in the test on BT-549 breast, 64.7%. Also, the growth is 31% with MDA-MB-435 melanoma; -60.9% (active) in the test with SW-620 colon; 3.04% (active) in the test on MCF7 breast; 6.92% (active) in the test on HCT-116 colon; -26.8% (active) with HCC-2998 colon; 32.6% in the test on KM12 colon.
For the compound `O=C(c1ccccc1)[C@@H](c1ccccc1)[C@]1(O)C(=O)Nc2ccccc21`, the growth in the test on SR leukemia is 102%; in the test with RPMI-8226 leukemia, 100%; in the test with OVCAR-8 ovarian, 92.6%; in the test on OVCAR-5 ovarian it was 82.1%; with OVCAR-4 ovarian it was 98.7%; in the test on SK-OV-3 ovarian, 84%. In addition, the growth was 98.4% with IGROV1 ovarian; 94.2% in the test with OVCAR-3 ovarian; 93.3% with HS 578T breast; 102% in the test with NCI/ADR-RES ovarian; 85.2% in the test with T-47D breast; 95% in the test on BT-549 breast. The growth in the test with MDA-MB-435 melanoma is 98.4%; with SW-620 colon it was 100%; with MCF7 breast, 92.4%; in the test with HCT-116 colon, 96.6%; in the test on HCC-2998 colon it was 104%; in the test on KM12 colon, 85.5%.
Turning to `C#CC#CC#CC#CC#CC#CC#CC#CC[C@@H]1OC[C@H](COC(=O)O[C@@H](C(=O)O[C@H]2C[C@@]3(O)[C@@H](OC(=O)c4ccccc4)[C@@H]4[C@]5(OC(C)=O)CO[C@@H]5C[C@H](O)[C@@]4(C)C(=O)[C@H](OC(C)=O)C(=C2C)C3(C)C)[C@@H](NC(=O)c2ccccc2)c2ccccc2)O1`, the growth was 20.5% in the test on SR leukemia; 9.65% (active) in the test on RPMI-8226 leukemia; 33.8% with OVCAR-8 ovarian; 24.3% in the test on OVCAR-5 ovarian; 62.9% in the test with OVCAR-4 ovarian; 51.7% in the test on SK-OV-3 ovarian. Also, the growth is 32.6% in the test with IGROV1 ovarian; 7.3% (active) with OVCAR-3 ovarian; 5.42% (active) with HS 578T breast; 102% in the test with NCI/ADR-RES ovarian; 39.1% in the test with T-47D breast; 34.6% in the test on BT-549 breast. Moreover, the growth in the test on MDA-MB-435 melanoma was -63.1% (active); with SW-620 colon, 28.5%; with MCF7 breast it was 18%; in the test on HCT-116 colon it was 12.5%; in the test on HCC-2998 colon, 19.7%; with KM12 colon it was 9.33% (active).
Consider `COC1CC(O)C2=C(CC3C(/C(C)=C\CC=C(C)C)CCC3(C)O2)C1=O` (centres undefined), for which the growth was 86.4% in the test on SR leukemia; 93.6% with RPMI-8226 leukemia; 99.9% in the test on OVCAR-8 ovarian; 114% in the test with OVCAR-5 ovarian; 113% in the test with OVCAR-4 ovarian; 107% in the test with SK-OV-3 ovarian. Further, the growth with IGROV1 ovarian is 110%; in the test on OVCAR-3 ovarian it was 109%; in the test with HS 578T breast, 98.6%; with NCI/ADR-RES ovarian it was 103%; in the test with T-47D breast, 94.9%; in the test with BT-549 breast, 107%. In addition, the growth with MDA-MB-435 melanoma is 109%; in the test on SW-620 colon, 104%; in the test with MCF7 breast it was 99.4%; in the test with HCT-116 colon, 98.9%; in the test with HCC-2998 colon, 105%; in the test on KM12 colon, 107%.
In the case of `O=C1CC2C=CCN2C=C1NC(=O)c1ccccc1` (centres undefined), the growth is 88.7% with SR leukemia; 112% in the test on RPMI-8226 leukemia; 114% with OVCAR-8 ovarian; 97.4% in the test with OVCAR-5 ovarian; 109% in the test with OVCAR-4 ovarian; 113% with SK-OV-3 ovarian. Moreover, the growth was 106% in the test with IGROV1 ovarian; 105% in the test with OVCAR-3 ovarian; 115% in the test with HS 578T breast; 103% in the test with NCI/ADR-RES ovarian; 99.8% with T-47D breast; 103% with BT-549 breast. Besides, the growth was 105% with MDA-MB-435 melanoma; 109% in the test with SW-620 colon; 101% with MCF7 breast; 93.6% in the test on HCT-116 colon; 101% in the test with HCC-2998 colon; 101% in the test on KM12 colon.
As for `CCCCC1=C(Br)C(=O)c2ncccc2C1=O`, the growth with SR leukemia was 30.8%; in the test with RPMI-8226 leukemia, 41.7%; in the test with OVCAR-8 ovarian, 95.4%; in the test on OVCAR-5 ovarian, 112%; with OVCAR-4 ovarian, 88.2%; in the test with SK-OV-3 ovarian, 90.2%. Moreover, the growth in the test with IGROV1 ovarian was 102%; in the test on OVCAR-3 ovarian it was 57.1%; in the test on HS 578T breast it was 104%; with NCI/ADR-RES ovarian, 96.8%; with T-47D breast, 71.2%; in the test with BT-549 breast, 94.4%. Further, the growth with MDA-MB-435 melanoma was 105%; with SW-620 colon, 60.2%; with MCF7 breast it was 89.5%; in the test with HCT-116 colon, 62.6%; with HCC-2998 colon, 108%; with KM12 colon, 96.9%.
As for `O=C1c2c(c3c4cc(F)ccc4oc3c3[nH]c4ccccc4c23)C(=O)N1O`, the growth in the test on SR leukemia was 9.66% (active); in the test on RPMI-8226 leukemia, 26.2%; with OVCAR-8 ovarian it was 50.8%; in the test with OVCAR-5 ovarian it was 100%; with OVCAR-4 ovarian, 61.4%; in the test on SK-OV-3 ovarian, 55.7%. The growth with IGROV1 ovarian was 25.6%; in the test with OVCAR-3 ovarian, 25.5%; in the test on HS 578T breast, 65.2%; with NCI/ADR-RES ovarian it was 45.6%; with T-47D breast it was 5.76% (active); with BT-549 breast it was 44.8%. Also, the growth in the test with MDA-MB-435 melanoma is 48.9%; with SW-620 colon it was 31.6%; with MCF7 breast, 17.3%; with HCT-116 colon, 23.4%; with HCC-2998 colon it was 70.3%; with KM12 colon, 39.5%.
On to `O=C1C=CC2(O)OC(c3ccccc3)CC(=O)C2=C1O` (centres undefined), for which the growth in the test on SR leukemia was 56.2%; in the test with RPMI-8226 leukemia, 64.3%; in the test with OVCAR-8 ovarian it was 82%; in the test with OVCAR-5 ovarian, 96.4%; with OVCAR-4 ovarian, 79.5%; in the test with SK-OV-3 ovarian it was 106%. Also, the growth was 90.9% in the test on IGROV1 ovarian; 1.12% (active) in the test with OVCAR-3 ovarian; 102% with HS 578T breast; 86% in the test on NCI/ADR-RES ovarian; 83.6% in the test with T-47D breast; 74% in the test on BT-549 breast. For the same compound, the growth with MDA-MB-435 melanoma was 87.7%; in the test on SW-620 colon, 102%; in the test on MCF7 breast it was 86%; in the test on HCT-116 colon it was 82.9%; with HCC-2998 colon, 101%; with KM12 colon, 15.9%.
